Molecules are shown by their SMILES. Hit rate of the full screen: of about 55,000 compounds, about 340 (0.62%) were called active. About 3% were inconclusive and are not listed. Calls follow the shape of the dose curve; as a rule, active = well fitted cell-killing curve with a large enough effect; inconclusive = small, poorly fitted or top-dose-only effect; inactive = no such curve, though single readings can be large or run the other way. The list comes from a sample in which actives are over-represented; it also holds similar structures and randomly drawn compounds.
Potency is read from the fitted curve at half-maximal effect.

A short description of the test: qHTS Screen for Compounds that Selectively Target Cancer Cells with p53 Mutations: Cytotoxicity of p53 Null Cells at the Permissive Temperature. Also: nearly all actives have a fitted effect of over 55% in size.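 As to activity change, negative = cytotoxicity: 0% = DMSO only and -100% = full killing by 100 µM tamoxifen.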 As to conditions: H1299-neo p53 null cells, ATP luminescence, 24 h, 32C; series mostly up to 46.1 µM; activity change, negative = cytotoxicity: at the top concentration. An excerpt:
NIH Chemical Genomics Center [NCGC] NIH Molecular Libraries Screening Centers Network [MLSCN] MLSCN Grant: 1 X01 MH079844-01 Assay Submitter (PI): Dr. SUN, YI, University of Michigan NCGC Assay Overview: Synthetic Lethal Screen for Compounds to Kill Cancer Cells with p53 Mutation. Tumor suppressor gene p53 serves as a major cellular barrier against tumorigenesis. […] The goal of this screening is to identify small molecule probes that selectively kill cancer cells with mutations in p53. This screening was carried out using two lines of H1299 lung cancer cells. The H1299-p53 A138V line express a temperature sensitive p53 mutant (p53ts) in which the mutant p53 protein (A138V) is in the mutant confirmation when grown at 39C (the nonpermissive temperature) and in the wild type conformation when grown at 32C (the permissive temperature). A H1299-neo line (p53 null) grown at both 39C and 32C were used as counter-screens to filter out false positive associated with temperature shifting. The small molecular compounds that selectively target mutant p53-containing cancer cells were selected as candidate probes for further study. A cytotoxicity assay based on the measurement of ATP contents in cells was used in this screen. Concentration-responses of all the compounds in the library collection were determined in qHTS using the cell lines and temperature conditions as above.
NCGC Assay Protocol Summary: Both the H1299-p53A138V and H1299-neo cell lines were provided by Dr.Yi Sun, a PI at the University Michigan. The cells were maintained and cultured at 37C. The resuspended frozen cells were used to plate the cells in the 1536-well assay plates at a density of 600 cells per well in 5 ul medium. The assay plates with the cells were incubated at 37C for 16 to 30 hours before the experiments. The library compounds in DMSO solution were added to the cells in assay plates and incubated 24 hours at 39C (for mutant p53 conformation) or 32C (for normal p53 conformation as control). An ATP_lite assay kit (PerkinElmer) was used to determine the cell viability. Tomaxifen (100uM) was used as the positive control for cell killing. Data were normalized to the controls for basal activity (DMSO only) and 100% killing (100uM tamoxifen). AC50 values were determined from concentration-response data modeled with the standard Hill equation. P53 assay protocol: 1. Reagent; 5 uL H1299-p53A138V or H1299-neo cell cells/well 2. Time; overnight; 37C incubation 3. Compounds; 23 nL; 5.9 nM to 46 uM 4. Controls; 23 nL; Tamoxifen 100 uM 5. Time; 24 hr; 32C incubation 6. Reagent; 3 uL; ATP_Lite reagent 7. Time; 20 min; Room Temperature 8. Detection; Luminescence; Viewlux plate reader Keywords: p53, synthetic lethal, cancer, cell viability, cytotoxicity, H1299 cell line, luminescence, MLSMR, MLSCN, NIH Roadmap, qHTS, NCGC
On the technique in general: Quantitative high-throughput screening tests each substance at several concentrations.
For the molecule `O=C(Cn1cnc2c(oc3ccccc32)c1=O)Nc1ccc(OC(F)(F)F)cc1`, the “activity change, negative = cytotoxicity” value is -6.42% (inactive).
On the same count and under the same terms, in the case of `COc1cccc(C2C(C(=O)Nc3ccc(C)cc3C)=C(C)Nc3c(C(=O)Nc4ccccc4)cnn32)c1` (centres undefined) it was 30.5% (inactive); in that of `CCOC(=O)c1c(C)[nH]c(C)c1S(=O)(=O)N1CCC(C(=O)Nc2ccc(C)c(Cl)c2)CC1`, -10.5% (inactive); in that of `COc1cccc(CNC(=O)c2ccc3c(c2)N(Cc2ccc(C(F)(F)F)cc2)C(=O)c2ccccc2S3)c1OC`, 17.9% (inactive).
In the case of `CCn1c(O)c(N=NC(=O)c2cccc(S(=O)(=O)N3CCCCC3)c2)c2ccccc21`, the “activity change, negative = cytotoxicity” value is -1.69% (inactive).
Take `CCCC(=O)Nc1cccc(NC(=S)NC(=O)C(C)Oc2ccc(Cl)cc2Cl)c1` (centres undefined): the “activity change, negative = cytotoxicity” value is -5.63% (inactive).
On the same count and under the same terms, in the case of `O=C(Nc1ccc(Br)cc1)c1cc2nc(-c3ccccc3)cc(-c3ccccc3)n2n1` it was 1.89% (inactive); in that of `COc1ccc(C(=O)OCC(=O)NC(=O)CCSc2ccccc2)cc1`, -8.99% (inactive); in that of `CC(=O)c1ccc(NC(=O)Nc2ccc([N+](=O)[O-])cc2C)cc1`, -16.8% (inactive).
Still for that read-out and setting: in the case of `CC(=O)c1cccc(NC(=O)CSc2nc3c(c(=O)[nH]2)CCC3)c1` it was 7.62% (inactive); in that of `C/C=C/c1ccc(OCCOc2ccc(C=O)cc2OC)c(OC)c1`, -1.57% (inactive); in that of `COc1cc(C(=O)Nc2ccc(OCc3cc(=O)n4cc(C)sc4n3)cc2)cc(OC)c1OC`, -1% (inactive).
For `CC(=O)Nc1cc(C(=O)NCc2ccc(F)cc2)ccc1Sc1ccc(F)cc1`, the “activity change, negative = cytotoxicity” value was -7.84% (inactive).
On to `O=C(Nc1nc2c(s1)CCCC2)c1ccccc1F`, for which the Potency is 6.31 µM (active).
In the case of `CCOc1ccc(CNC(=O)CCc2c(C)nn(-c3ccc(N4CCCCC4)nn3)c2C)cc1`, the “activity change, negative = cytotoxicity” value is -15.4% (inactive).
Take `O=C(NCc1ccccc1)C1CCN(S(=O)(=O)c2ccc3[nH]c(=O)ccc3c2)CC1`: the “activity change, negative = cytotoxicity” value was 2.92% (inactive).
Still for that read-out and setting: in the case of `CCOc1ccccc1NC(=O)C1CCCN(S(=O)(=O)c2cn(C)cn2)C1` (centres undefined) it was -7.67% (inactive); in that of `Cc1cc(SCC(=O)NCCN2C(=O)CSC2=O)nc2ccccc12`, -4.2% (inactive); in that of `CCC(=O)Nc1ccc(C)cc1-c1nc2ccccc2n(Cc2ccccc2)c1=O`, -3.5% (inactive).
Consider `Cc1cccc(C)c1-n1ncc(C(=O)NCCCN2CCCCC2)c1C1CCN(C(=O)OC(C)(C)C)CC1`, for which the “activity change, negative = cytotoxicity” value was 7.41% (inactive).
Still for that read-out and setting: in the case of `COc1ccc(OC)c(NC(=O)Cn2c(=O)n(Cc3ccccc3)c(=O)c3ccccc32)c1` it was 5.5% (inactive).
The same measure, in the same setting: in the case of `CCOc1ccccc1CNC(=O)Nc1cn(CC(C)C)c(=O)c2ccccc12` it was 6.21% (inactive).
The same measure, in the same setting: to `O=C(NC1CCCCC1)c1ccc(Cn2c(SCc3ccccc3)nc3cccnc32)cc1` belongs -13.1% (inactive).
`CCCCOc1ccc(CN2C(=O)C(=O)c3cc(Br)cc(C)c32)cc1OC`: the Potency was 35.5 µM (active).
`c1ccc(-c2noc(-c3cccs3)n2)nc1`: the Potency was 10 µM (active).
As for `Cc1ccc(C)n1-c1nnc(N2CCC(C(=O)NCc3ccccc3Cl)CC2)s1`, the “activity change, negative = cytotoxicity” value was 9.93% (inactive).
On the same count and under the same terms, in the case of `Cn1c(=O)cc(OCC(=O)N2CCN(c3ccccc3F)CC2)c2ccccc21` it was -5.26% (inactive).
The same measure, in the same setting: to `CCOC(=O)c1cc2c(=O)n3ccccc3nc2n(CCCOC)c1=NC(=O)C(C)Oc1ccccc1` (centres undefined) belongs 5.37% (inactive).
Same read-out and setting: to `O=C(CSc1nc2ccccc2[nH]1)Nc1nc(-c2ccccc2)c(-c2ccccc2)o1` belongs 36% (inactive); to `CCNC(=S)N1CCC(c2nc3cc(C)c(C)cc3[nH]2)CC1`, 8.34% (inactive); to `O=C(NCCc1ccccn1)c1cc(-c2ccc(Cl)cc2)nc2ccccc12`, -28.2% (inactive).
Turning to `COc1ccccc1Nc1c2c(nc3ccc(NC(=O)/C=C/c4cc(OC)c(OC)c(OC)c4)cc13)CCCC2`, the Potency was 15.8 µM (active).
As for `CCCCOc1ccc(Cn2c(=O)oc3ccc(C)cc32)cc1OC`, the “activity change, negative = cytotoxicity” value is -0.124% (inactive).
Regarding `CCOC(=O)CN1C(C(=O)c2ccccc2)=C(OC(=O)C(C)(C)C)c2ccccc2S1(=O)=O`, the “activity change, negative = cytotoxicity” value was -1.26% (inactive).
The same measure, in the same setting: in the case of `COC(=O)c1ccc(NC(=O)CSc2nncc3ccc(OC)c(OC)c23)cc1` it was -6.26% (inactive); in that of `Cc1ccccc1NC(=O)c1c(NC(=O)c2ccccc2F)sc2c1CCC(C)C2` (centres undefined), 1.58% (inactive); in that of `Cc1ccc(C2CCN(C(=O)c3cnn(-c4ccccc4Cl)c3C3CCN(C(=O)OC(C)(C)C)CC3)C2)cc1` (centres undefined), 5.82% (inactive).
In the case of `COc1ccc(OC)c2sc(N3CCN(C(=O)C4COc5ccccc5O4)CC3)nc12` (centres undefined), the “activity change, negative = cytotoxicity” value was -3.09% (inactive).
Take `CCC(C(=O)Nc1cccc(-c2nc3cccnc3s2)c1C)c1ccccc1` (centres undefined): the “activity change, negative = cytotoxicity” value was 5.41% (inactive).
On the same count and under the same terms, in the case of `COc1ccc(-c2cc(C(=O)Nc3sc4c(c3C(N)=O)CCCC4)no2)cc1` it was 0.619% (inactive); in that of `C/C(CC(=O)Nc1ccc(Cl)cc1)=N\NC(=O)C(=O)NCCO`, -8.76% (inactive); in that of `Cc1ccccc1Nc1nn2c(=O)c3ccc(C(=O)NCCc4ccc(Cl)cc4)cc3nc2s1`, -15.5% (inactive).
Consider `Cc1cccc2c(=O)cc(CSc3ccccc3NC(=O)C(C)C)[nH]c12`, for which the “activity change, negative = cytotoxicity” value is -4.09% (inactive).
The same measure, in the same setting: to `CCC(=O)N1CCc2cc(S(=O)(=O)CCC(=O)N3CCN(c4ccccc4F)CC3)ccc21` belongs 9.11% (inactive).
For the molecule `COc1ccccc1N1CCN(C(=O)C2CCN(S(=O)(=O)c3c(C)noc3/C=C/c3ccc(C)cc3)CC2)CC1`, the “activity change, negative = cytotoxicity” value was 8.32% (inactive).
Same read-out and setting: in the case of `CCOc1ccc(CCNC(=O)c2cc3c(=O)n(C)c4ccccc4c3n2C)cc1` it was -5.8% (inactive).
On to `CC(C)(C)c1ccc(C(=O)NCC(c2ccco2)S(=O)(=O)c2ccc(F)cc2)cc1` (centres undefined), for which the “activity change, negative = cytotoxicity” value is 20% (inactive).
As to `Cc1csc2nc(COc3ccc(NC(=O)COc4ccccc4)cc3)cc(=O)n12`, the “activity change, negative = cytotoxicity” value was -5.31% (inactive).
Same read-out and setting: in the case of `CCn1c(SCC(=O)Nc2ccc(C)cc2)nc2nc3c(cc2c1=O)CCCC3` it was -14.2% (inactive).
Turning to `Cc1ccccc1CSc1nc(-c2ccccc2)nc2c1Cc1c(CO)cnc(C)c1O2`, the “activity change, negative = cytotoxicity” value was -0.829% (inactive).
Still for that read-out and setting: in the case of `COc1ccc(-c2csc(-c3c(N)c(C(=O)c4ccc(OC)c(OC)c4)n4ccccc34)n2)cc1` it was 6.12% (inactive).
On the same count and under the same terms, to `COc1cccc(C(=O)NCC(=O)OCc2cc(=O)n3ccsc3n2)c1` belongs -11.1% (inactive); to `O=S(=O)(c1ccc(Br)cc1)c1nnn2c1nc(N1CCOCC1)c1sccc12`, 0.31% (inactive); to `CCN(Cc1ccccc1)C(=O)c1cn(-c2cccc(OC)c2)c(=O)c2ccccc12`, 3.16% (inactive).
In the case of `CCCn1c(=N)c(C(=O)NCc2ccccc2)cc2c(=O)n3cccc(C)c3nc21`, the “activity change, negative = cytotoxicity” value was 11% (inactive).
`COc1ccc(CCN2C(=O)C3CC=C(C)CC3C2=O)cc1OC` (centres undefined): the “activity change, negative = cytotoxicity” value was -0.134% (inactive).
On to `Cc1cc(OCC(=O)Nc2ncn[nH]2)c(C)c(C)c1Br`, for which the “activity change, negative = cytotoxicity” value was 1.71% (inactive).
Same read-out and setting: to `CC1CCCN(Cc2c(O)ccc3c(=O)c(Oc4ccc(C(C)(C)C)cc4)c(C(F)(F)F)oc23)C1` (centres undefined) belongs -2.32% (inactive); to `CC(C)Cn1c(C2CC(=O)N(c3ccccc3Cl)C2)nc2ccccc21` (centres undefined), 1.17% (inactive).

Source of the values: PubChem BioAssay AID903 (National Center for Advancing Translational Sciences (NCATS), 2007).
